Screening results as filed in PubChem BioAssay.
p53null 32C kill: selectivity test: cytotoxicity in p53 null cells, permissive temperature; H1299-neo p53 null cells, ATP luminescence, 24 h, 32C; Potency, µM (top dose mostly 46.1 µM), without a hit: at the highest dose activity change, negative = cytotoxicity, usual class: cytotoxic; 0.62% of 55,000 active; AID 903;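 note: 0% = DMSO only and -100% = full killing by 100 µM tamoxifen; nearly all actives have a fitted effect of over 55% in size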
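Overnight 37C seeding (600 cells/well) of H1299-neo preceded a 24 hr, 32C exposure to compounds up to 46 uM. ATP levels, read by luminescence after 20 min at RT, indicated surviving cells.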
NTMT1 inhibitor: blocks human N-terminal methyltransferase 1 activity; Potency, µM (top dose mostly 114 µM), for the others: at the top dose activity change, negative = inhibition, actives largely listed as inhibitors; NTMT1 MTase-Glo SAH luminescence, purified enzyme; Q9BV86; 2.5% of 59,000 active;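 note: plate controls were DMSO vehicle for no effect and no enzyme for full effect; nearly all actives have a fitted effect of over 65% in size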
Target sequence (Q9BV86 whole entry, looked up): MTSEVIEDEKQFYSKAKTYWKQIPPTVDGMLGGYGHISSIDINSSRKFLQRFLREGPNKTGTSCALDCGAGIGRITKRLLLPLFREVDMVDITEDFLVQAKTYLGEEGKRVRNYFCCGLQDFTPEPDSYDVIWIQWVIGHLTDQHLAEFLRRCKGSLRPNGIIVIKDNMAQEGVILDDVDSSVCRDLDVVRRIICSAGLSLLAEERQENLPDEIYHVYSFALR
p53null 39C kill: selectivity test: cytotoxicity in p53 null cells, nonpermissive temperature; H1299 p53-null (neo) cells, 39C, ATPlite viability, 24 h; Potency, µM (highest dose often 46.1 µM), for inactives: top-dose activity, negative = cell killing, actives largely listed as cytotoxic; 0.97% of 55,000 active; AID 904;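 note: 0% = DMSO only and -100% = full killing by 100 µM tamoxifen; nearly all actives have a fitted effect of over 50% in size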
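Cells seeded at 600/well, 37C overnight. Compound added (up to 46 uM), plates shifted to 39C for 24 hr. ATPlite added, luminescence read after 20 min at room temperature.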
FH mod: Identification of activators of human fumarate hydratase by quantitative high-throughput screening; 0.22% of 54,000 active; FH coupled MDH/diaphorase resazurin fluorescence, 15 min; Potency, µM (highest dose often 79.9 µM), inactives show at the top dose activity change, negative = inhibition, most hits filed as inhibitors; AID 1347055, 2019; Fumarate hydratase, mitochondrial (Homo sapiens), P07954; note: the screen sought activators but most active calls are inhibition curves; nearly all actives have a fitted effect of over 45% in size
Target sequence (P07954 whole entry, looked up): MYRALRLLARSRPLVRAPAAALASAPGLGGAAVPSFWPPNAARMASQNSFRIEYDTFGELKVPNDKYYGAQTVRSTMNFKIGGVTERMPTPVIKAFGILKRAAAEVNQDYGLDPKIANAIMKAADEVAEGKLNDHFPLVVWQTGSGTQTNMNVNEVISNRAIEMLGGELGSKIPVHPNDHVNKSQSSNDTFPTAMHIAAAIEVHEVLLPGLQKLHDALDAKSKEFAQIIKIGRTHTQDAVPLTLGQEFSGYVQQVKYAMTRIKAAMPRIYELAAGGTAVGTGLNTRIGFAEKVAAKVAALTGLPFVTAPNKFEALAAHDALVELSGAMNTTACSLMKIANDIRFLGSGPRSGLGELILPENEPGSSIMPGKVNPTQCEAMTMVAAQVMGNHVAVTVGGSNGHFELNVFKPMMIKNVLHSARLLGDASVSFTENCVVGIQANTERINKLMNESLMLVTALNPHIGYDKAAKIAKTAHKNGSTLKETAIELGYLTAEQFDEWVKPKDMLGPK
OvCa metastasis: inhibitors of ovarian cancer cell adhesion and invasion in omental model. AID 1963576. SKOV3ip1-GFP adhesion/invasion on 3D omental model, fluorescence. 0.1% of 46,000 active. Potency, µM (top dose mostly 45.8 µM), inactives show at the highest dose activity change, negative = inhibition, usual class: inhibitors;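 note: plate controls were DMSO wells for no effect and tomatine positive control wells for full effect; nearly all actives have a fitted effect of over 65% in size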
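Primary human omental fibroblast/mesothelial 3D culture pre-formed 48 h. SKOV3ip1-GFP cells added with compounds (0.36-46 umol/L), incubated 2 h RT/16 h 37 C, fixed; GFP cells quantified at 488/509 nm.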
An asterisk follows results filed as active; i = inactive; ? = inconclusive; . = not tested or not shown; ! = repeats disagree; [ ] = dose if it differs, or a comment. The full list was thinned out, with hits kept by preference. Calls come from the whole dose curve; as a rule, active = well fitted curve in the direction sought with a large enough effect; inconclusive = small, poorly fitted or top-dose-only effect, or another doubt; inactive = no such curve, though single readings can be large; an effect the other way counts as inactive or inconclusive. Unless noted, % is set by controls: 0 for no effect and ±100 for the full control effect; potency is the fitted concentration of half-maximal effect.

SMILES | p53null 32C kill | NTMT1 inhibitor | p53null 39C kill | FH mod | OvCa metastasis
Cc1ccc(C(=O)Nc2onc3c2CCCC3)cc1 | 6.31µM* | -23.5% | 5.01µM* | -8.1% | -11.1%
CN1CCCN(C(=O)c2cccc(-c3ccc(C=C4C(=O)Nc5ccc(Cl)cc54)o3)c2)CC1 | . | 7.08µM* | . | -3.0%[53.3 µM] | 17.7%
CCC(=C(c1ccccc1)c1ccc(OCCN(C)C)cc1)c1ccccc1 | . | 19.2µM* | . | -5.7%[53.3 µM] | 2.9%
Cc1ccccc1OCC(O)Cn1c(=N)n(CCN2CCCCC2)c2ccccc21 (centres undefined) | -4.0% | ? | 20µM* | -0.3% | ?
CCOc1ccc(NC(=O)CSc2oc(-c3ccco3)nc2S(=O)(=O)c2ccc(Cl)cc2)cc1 | -11.0% | 79.4µM* | -12.4% | -16.0% | -0.6%
Cn1cc(S(=O)(=O)CC(=O)Nc2ccc3c(c2)OCCO3)c2ccccc21 | ? | . | 28.2µM* | . | .
COC1C=C([C@@H]2CC=C3[C@@]4(C)C(CC[C@]32C)[C@@]2(C)C=CC(=O)C(C)(C)C2C[C@H]4OC(C)=O)C(=O)O1 (some centres undefined) | . | 1.5%[29.8 µM] | . | 0.0%[53.3 µM] | .
COC(=O)c1cc(Cl)ccc1NC(=O)CSc1ncc(S(=O)(=O)c2ccc(Br)cc2)c(=O)[nH]1 | 1.3% | 79.4µM* | 18.6% | ? | i
CCN(CC)CCCNC(=O)CSc1c2c(nc3cc(Cl)ccc13)CCCC2 | 37.2% | ? | 12.6µM* | -23.2% | ?
C[S+](=O)([O-])c1ccc(C(=O)OCC(=O)N2CCNC(=O)C2)cc1[N+](=O)[O-] | . | 6.5% | . | . | .
COc1ccc2nc(NCCCO)[nH]c2c1 | -6.5% | . | 16.6% | . | .
O=c1[nH]c2ccccc2n1CCN1CCN(c2cccc(C(F)(F)F)c2)CC1 | . | -1.3%[57.5 µM] | . | 0.4% | .
COC(=O)c1c(SCC(=O)Nc2ccccc2OC)[nH]c2ccccc2c1=O | ? | 7.9% | 7.94µM* | -23.9% | -6.6%
O=C(O)Cc1cccc(OCCCN(Cc2cccc(C(F)(F)F)c2Cl)CC(c2ccccc2)c2ccccc2)c1 | . | 39.8µM* | . | -18.8%[53.3 µM] | -3.6%
CN(C(=O)CNC(=O)/C=C/c1cccc(Cl)c1)C1CCS(=O)(=O)CC1 | . | 8.5% | . | . | .
O=C(NCc1cccs1)c1ccc(Cn2c(SCc3ccccc3)nc3cccnc32)cc1 | ? | -26.6% | ? | -14.7% | -22.3%
Cc1[nH]c(/C=C2\C(=O)Nc3ccc(S(=O)(=O)N(C)c4cccc(Cl)c4)cc32)c(C)c1C(=O)N1CCN(C)CC1 | . | -14.9% | . | -11.3% | .
COc1ccc(CNC(=O)C2CCN(c3nnc(C)c4c(C)n(-c5ccc(C)cc5)nc34)CC2)cc1 | ? | ? | 12.6µM* | -11.2% | ?
CN(C)CC=CC(=O)Nc1cc2c(Nc3ccc(F)c(Cl)c3)ncnc2cc1O[C@H]1CCOC1 | . | 21.5µM* | . | -1.5%[53.3 µM] | -7.8%
Cc1ccccc1CN1C(=O)c2ccccc2Sc2ccc(C(=O)O)cc21 | 0.1% | 7.7% | 13.1% | -19.2% | i
CCC(=C(c1ccc(OCCN2CCCC2)cc1)c1ccc(OCCN2CCCC2)cc1)c1ccccc1 | . | -0.1%[57.5 µM] | . | -1.2% | .
Cc1ccc(-c2nc3cccc(C)n3c2Nc2ccc3c(c2)OCO3)o1 | 24.9% | ? | 46.4% | -25.0% | -5.2%
O=c1c2cc3c(cc2nc2sc(Nc4ccccc4)nn12)OCO3 | 10µM* | ? | 6.31µM* | -8.7% | -5.0%
CCOc1cccc(-c2nc3ccccc3c(=O)o2)c1 | 12.6µM* | 3.8% | ? | -13.2% | i
CCOCCn1nc(CC)c2nc(N3CCC(C(=O)O)CC3)nc(Nc3cc(C)ccn3)c21 | . | -13.0%[57.5 µM] | . | 0.1% | .
SMILES | p53null 32C kill | NTMT1 inhibitor | p53null 39C kill | FH mod | OvCa metastasis
COc1ccc(C2Nc3ccccc3C(=O)N2Cc2ccco2)cc1COc1c(C(C)C)cccc1C(C)C (centres undefined) | . | 2.6% | . | . | .
COc1c/c(=C2\C=c3ccccc3=N2)[nH]/c1=C\c1[nH]c(C)cc1C | . | ? | . | 0.3% | .
COc1cccc(CNC(=O)C2CCN(C(=O)c3cnn(-c4ccccc4)c3-n3cccc3)CC2)c1 | -2.9% | ? | -9.7% | -16.0% | -2.5%
COc1cc(=C2C=c3ccccc3=N2)[nH]/c1=C/c1[nH]c(C)cc1C | . | 39.8µM* | . | . | .
Nc1nc2ccc(O)cc2s1 | 11.9% | . | 9.8% | . | .
Cc1c(Cl)cccc1-c1ccc(C(=O)Nc2ccc3oc(-c4cccnc4)nc3c2)o1 | -0.8% | ? | 16.2% | -2.5% | ?
C=CCn1c(C)cc(C(=O)COC(=O)[C@@H](NC(=O)c2ccccc2Cl)C(C)C)c1C | 11.2µM* | . | . | . | .
COc1ccc(OCC(=O)NCC(c2ccc(Cl)cc2)N2CCCCC2)cc1 (centres undefined) | -6.3% | ? | ? | -8.3% | 1.6%
CCNC(=O)C1CCCN(c2nnc(C)c3c(C)n(-c4ccc(C)cc4)nc23)C1 (centres undefined) | 1.7% | -1.6% | -17.6% | ? | -18.4%
Cc1c(-c2cnccn2)ssc1=S | . | 3.16µM* | . | . | .
CCOc1ccc(-c2nc(CSCC(=O)NCc3ccc(C)cc3)c(C)o2)cc1 | -23.7% | 79.4µM* | 17.6% | -22.9% | -7.7%
COc1ccc(/C=C(\C)C2Nc3cccc4cccc(c34)N2)cc1 | . | 4.7% | . | . | .
CCOc1ccc(CCNC(=O)c2ccc3c(c2)c(C)c(C)n3C)cc1 | -0.8% | ? | 25.4% | 15.8µM* | 2.5%
COCCNc1ccc(NC(=O)c2cccs2)cn1 | . | 5.0% | . | . | .
Cc1oc(-c2ccc(Cl)cc2)nc1CS(=O)CC(=O)NCc1ccc(Cl)cc1 (centres undefined) | 1.5% | -1.3% | -14.4% | -11.3% | 15.2%
CCOc1ccccc1NC(=O)Nc1ccc2nc(N3CCN(C)CC3)cc(C)c2c1 | ? | -18.3% | 17.8µM* | ? | ?
CCC(C(=O)NC1CCCCC1)n1c(SCc2cccc(C)c2)nc2ccncc21 (centres undefined) | 12.6µM* | -5.9% | 7.94µM* | -7.7% | i
Cc1cc(N2CCN(C)CC2)nc2ccc(NC(=O)Nc3ccc(Cl)cc3)cc12 | -1.3% | -2.1% | -20.2% | -4.5% | 3.7%
CCOC(=O)C1CCN(c2cc3c(cc2NC(=O)c2ccc(Cl)cc2)n(C)c(=O)n3C)CC1 | -2.7% | -12.1% | 10.4% | 20µM* | 5.4%
CC(C)C(=O)N1c2nc(-c3ccco3)nn2C2(CCCCC2)[C@@H]2CCCC[C@@H]21 | -3.0% | 89.1µM* | -12.3% | 1.8% | -13.6%
Cc1ccc(C(=O)NCCCCCC(=O)Nc2ccccc2N)cc1 | . | 9.5%[29.8 µM] | . | . | .
CC(C)(C)c1ccc(O)c(O)c1 | . | 4.47µM* | . | 39.9µM* | .
CCOC(=O)C1CCN(C(=O)C(C)(C)NC(=O)Nc2ccc(Oc3ccccc3)cc2)CC1 | . | 3.0% | . | . | .
Cc1cc(N2CCN(C)CC2)nc2ccc(NC(=O)c3ccc(C(C)(C)C)cc3)cc12 | 25.1µM* | -1.4% | 12.6µM* | ? | ?
